eLon inh: E. coli protease La inhibition. purified E. coli Lon protease, fluorescence polarization. inhibition, % at 7.94 µM. hit rate 0.42% among 360,000. AID 602123; in the data active = inhibition above about 13%, passing the limit was not always enough
MEX-5 binding: C. elegans MEX-5 TCR-2 RNA binding activity | hit rate 0.38% among 300,000 | activity score (negative = inhibition of binding), % at 10 µM | MEX-5/FITC-TCR2 RNA binding, fluorescence polarization; stronger effect = lower value | Q9XUB2 | AID 1832;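 active = inhibition past about -25% in most replicates, and total fluorescence under double the plate's negative control median, limit read from the data; inconclusive = replicates evenly split on the limit, or fluorescence at least double controls; inactive = too little inhibition in most replicates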
GLD-1 RNA inh: GLD-1-TGE RNA interaction inhibition (C. elegans). Q17339. AID 2280. purified GLD-1 + fluorescein TGE RNA, fluorescence polarization. inhibition, % at 5.96 µM. hit rate 0.44% among 320,000;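 active = percent inhibition above a per-plate cutoff, the plate mean of test compounds plus 3 SD, cut at about 30% in these data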
BCLXL inh: inhibitors of human Bcl-xL; Q07817; GST-Bcl-xL / FITC-Bim BH3 peptide fluorescence polarization; inhibition, % at 10.9 µM; hit rate 0.7% among 320,000;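 active = inhibition above the mean of all tested compounds plus 3 SD, cutoff set per campaign, cut at about 30% in these data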;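 also: inhibitors lower millipolarization by displacing the labeled peptide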
Target sequence (Q07817 whole entry, looked up): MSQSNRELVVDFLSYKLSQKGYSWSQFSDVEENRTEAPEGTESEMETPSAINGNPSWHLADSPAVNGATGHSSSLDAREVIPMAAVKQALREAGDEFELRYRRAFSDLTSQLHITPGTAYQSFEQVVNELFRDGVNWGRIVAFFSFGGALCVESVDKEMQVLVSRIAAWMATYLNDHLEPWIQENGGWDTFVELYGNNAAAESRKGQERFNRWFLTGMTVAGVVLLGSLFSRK
EBV gp42 block: EBV gp42 inhibition; inhibition, % (tested at 21.74 µM); Fluorescence polarization binding assay, mP read-out; hit rate 0.42% among 220,000; Q1HVG2; AID 1085; in the data active = inhibition above about 50%
Target sequence (Q1HVG2 whole entry, looked up): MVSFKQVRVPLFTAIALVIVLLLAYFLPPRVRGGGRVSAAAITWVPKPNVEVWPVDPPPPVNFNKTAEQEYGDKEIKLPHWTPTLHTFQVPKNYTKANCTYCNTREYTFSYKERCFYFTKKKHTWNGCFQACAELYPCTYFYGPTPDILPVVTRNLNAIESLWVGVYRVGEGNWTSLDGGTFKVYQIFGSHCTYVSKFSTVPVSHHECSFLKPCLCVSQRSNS
MCL1 BIM primary: disrupts human MCL1 binding to BIM-BH3 peptide; Q07820; GST-MCL1 / FITC-Bim-BH3 fluorescence polarization; inhibition, % at 10.9 µM; hit rate 0.68% among 320,000; AID 2057;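 active = inhibition above the mean inhibition of all tested compounds plus 3 SD, set per campaign, cut at about 40% in these data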;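 also: higher means more loss of mP so more displacement of Bim peptide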
A number is an active result; 0 = inactive; ? = inconclusive; - = no result shown. Shown are actives, neighbours in structure and some others; about 1.4% of the full set was active somewhere.

SMILES	eLon inh	MEX-5 binding	GLD-1 RNA inh	BCLXL inh	EBV gp42 block	MCL1 BIM primary
CC(=O)N(c1ccccc1C)C1CCCC1	0	0	0	0	0	0
CCCS(=O)(=O)c1c(S(=O)(=O)CCC)c2c(N)cccn2c1C(=O)c1ccccc1	0	0	0	0	0	0
COc1ccc(-n2c(O)c(/C=N/Nc3nc(C)cc(C)n3)c3ccccc3c2=O)cc1OC	0	0	0	0	0	0
N#Cc1c(-c2ccncc2)c2c([nH]c1=S)CCCC2	0	0	0	0	0	0
Cn1c(NCC2CCCCC2)nc2cc(-c3ccsc3)sc2c1=O	0	-	-	-	-	-
CSC1=NSC2=NC(=O)/C(=C\c3coc4ccccc4c3=O)C(=N)N12	0	-	0	0	76.5	0
Cc1ccccc1C(=O)Nc1ccc2c(C#N)c3nc4ccccc4nc3n2c1	0	0	0	42	112	0
Cc1ccc(-n2ncc3c(NNC(=O)Cc4ccccc4)ncnc32)cc1	0	0	0	0	0	0
Cc1nn(-c2ccccc2)c2c1C(c1ccccc1)C(C#N)=C(N)O2 (stereo not given)	0	0	0	0	131	0
O=C(CSc1ccc(-c2ccco2)nn1)Nc1ccccc1	0	0	0	0	0	0
O=C(O)c1cc(-c2ccco2)nc2cc3ccccc3cc12	0	0	0	35.1	0	0
CCOc1cc(C(c2c(C)[nH][nH]c2=O)c2c(C)[nH][nH]c2=O)cc([N+](=O)[O-])c1O	0	-68.5	0	0	-	0
Cc1ncc(CN2CCCC(C(=O)Nc3ccc(-n4ccnc4C)cc3)C2)cn1 (stereo not given)	0	0	0	0	-	0
COC(=O)c1ccc(C)c(NC(=O)CCSc2ccc(Cl)cc2)c1	0	0	0	0	99	0
Cc1occc1-c1nnc(SCC(=O)c2ccc(Cl)cc2)n1C	0	0	0	0	0	0
Cc1ccc(CSc2[nH]c(=O)ncc2C)cc1	0	0	0	0	-	0
O=C(NCCc1ccccc1)c1ccc(=O)oc1	0	0	0	0	0	0
CCOC(=O)CNc1c(-c2ccc(F)cc2)nc2cnccn12	0	0	0	32.8	-	0
COc1ccccc1/C=C/C=C1\Oc2c(ccc(O)c2CN2CCN(CCO)CC2)C1=O	0	?	0	40	0	0
O=S(=O)(Nc1ccc2c(c1)OCCO2)c1cccc2cccnc12	0	0	0	0	99.4	0
NS(=O)(=O)c1ccc(CCNC(=O)c2cc(-c3ccccn3)nc3ccc(Br)cc23)cc1	0	0	0	0	0	0
COc1nc(NCCC2=CCCCC2)nc(OC)n1	0	0	0	0	137.8	0
CN(C)c1ccc(/C=C/C(=O)c2cc(Cl)ccc2O)cc1	0	0	0	0	65.4	0
O=C(NCCOc1ccccc1)C1CCC(=O)N(CCN2CCOCC2)C1 (stereo not given)	0	0	0	0	-	0
CC1CCCCC12NC(=O)N(Cn1nnc3ccccc3c1=O)C2=O (stereo not given)	0	0	31	0	0	0
SMILES	eLon inh	MEX-5 binding	GLD-1 RNA inh	BCLXL inh	EBV gp42 block	MCL1 BIM primary
CC[C@H](C)[C@H](NS(=O)(=O)c1ccc(C)cc1)C(=O)N1CCC(C(=O)N[C@H](C(=O)O)C(C)C)CC1	0	0	0	41	0	0
CCn1c(COc2ccccc2C)nnc1SCC(=O)N1CCC(C)CC1	0	0	0	0	76.3	0
CC(C)CC(NC(=O)OC(C)(C)C)c1cn([C@@H](Cc2ccc(O)cc2)C(=O)N2CCN(C(=O)OC(C)(C)C)CC2)nn1 (stereo not given in full)	0	0	0	0	0	0
O=C(COC(=O)c1ccc(F)c([N+](=O)[O-])c1)NC(=O)NCc1ccccc1	0	-	0	-	-	-
CCN(CC)CCn1c(=O)n(-c2ccc(Cl)cc2)c(=O)c2c3c(sc21)CN(C)CC3	0	0	0	35	0	0
COc1ccc(-n2c(O)c(/C=N/NS(=O)(=O)c3cc(C)ccc3C)c3ccccc3c2=O)cc1OC	0	-30.5	0	54.2	0	0
COC(=O)c1cc2c(cc1NC(=O)CSCCc1ccccn1)OCO2	0	0	0	31	0	0
Cc1ccc(N=Cc2nc(-c3ccc(C)cc3)oc2O)cc1	0	-42.4	-	-	0	-
Nc1c(N2CCCC2)cc(Cl)c2nonc12	0	0	0	50	0	0
COC(=O)N/N=C/c1cn(CCOc2cccc(OC)c2)c2ccccc12	0	0	0	0	-	0
CN(C)c1ccc(C(=O)OCC(=O)NCCCc2ccccc2)cc1	0	0	0	0	-	0
Cc1nn(C)c2c(=O)c(=O)c2n(C)[nH]1	0	0	0	0	0	0
O=c1cc(-c2ccccc2Cl)oc2c(NS(=O)(=O)c3cc(Cl)cc(Cl)c3O)ccc(O)c12	0	-55	0	0	0	0
N=c1c(C(=O)NCCc2ccccc2)cc2c(=O)n3ccccc3nc2n1CCCN1CCOCC1	0	0	0	0	-	0
CCc1ccc(C(=O)/C=C/Nc2ccc(S(=O)(=O)Nc3cnc4ccccc4n3)cc2)cc1	0	0	0	0	0	0
O=C(CSc1nnc(Cc2cc(=O)[nH]c(=O)[nH]2)n1-c1ccc(F)cc1)N1CCCCC1	14.4	0	0	0	0	0
Cc1ccc(S(=O)(=O)c2cc3ccccc3oc2=O)cc1	0	0	0	0	0	0
COc1ccc(N(C(C)=O)C2C=CS(=O)(=O)C2)c(OC)c1 (stereo not given)	0	0	0	0	0	0
CCCC1c2ccc(C)n2CCN1C(=O)Nc1ccc(F)cc1 (stereo not given)	0	0	0	45.9	0	0
CC(C)(C)N1CC(c2nc3ccccc3n2Cc2ccc(Cl)cc2)CC1=O (stereo not given)	0	0	0	0	0	0
Cc1cc(=O)oc2cc(NC(=S)NNC(=O)c3c(Cl)cnn3C)ccc12	0	0	0	0	-	0
COCCn1c(=S)[nH]c2ccc(N(C)C)cc2c1=O	0	0	0	32.2	0	0
COc1cc(/C=C2/C(=O)c3cccc([N+](=O)[O-])c3C2=O)c(Br)cc1O	0	-	0	0	54.3	0
Cc1cc(C(=O)N/N=C2\CCCC(=O)C2)c2ccccc2n1	0	0	73.9	0	0	0
O=C(CSc1n[nH]c(=O)[nH]c1=O)Nc1ccc2c(c1)C(=O)c1ccccc1C2=O	0	0	0	34	64	40
C[C@H](CO)N1C[C@H](C)[C@@H](CN(C)C(=O)Nc2ccc3c(c2)OCO3)Oc2c(NS(=O)(=O)c3ccc(F)cc3)cccc2C1=O	0	-	0	-	-	-
O=C(Nc1ccc2nc3ccccc3nc2c1)c1ccccc1	0	0	0	31.4	73.1	0
COCCn1c(=O)[nH]c2cc(C(=O)NCCc3ccc(OC)c(OC)c3)ccc2c1=O	0	0	0	0	50	0
COC(=O)Cc1cc(=O)n2c(nc3ccccc32)[nH]1	0	0	0	0	-	0
NC(=O)[C@@H]1CCCN1Cc1nc(Cc2ccccc2Cl)no1	0	0	0	0	0	0
